Measurements as given in PubChem BioAssay (NCATS).
Unmarked numbers belong to inactive results. The rule behind the calls is not given here.
Potency is the fitted concentration of half-maximal effect.

The compounds below were run on HIV-1 nucleocapsid protein NCp7 (binding to TG oligonucleotide) (assay: HIV Nucleocapsid (AID 346;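 note: potency is for inhibitors that block NC binding and lower polarization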)). Settings: HIV-1 NC / fluorescein-TGTGTGTG probe, fluorescence polarization.
Procedure: NCGC Assay Overview: HIV-1 nucleocapsid protein (HIV-1 NC) is a small (6.5 kDa) basic zinc-finger protein which participates in packaging of viral genomic RNA. The spacing and metal-chelating residues (3 Cys, 1 His) of the Cys-X2-Cys-X4-His-X4-Cys Zn fingers are conserved among all known retroviruses (J. Med. Chem. 1998, 41, 1371-1381). HIV-1 NC was assayed for its binding to the consensus sequence single-stranded 5'-TGTGTGTG. […] High salt was included to increase the stringency of binding and inhibitor screen. Reducing agents and zinc were present to stabilize the nucleocapsid zinc-finger protein.
NCGC Assay Protocol Summary: Buffer. Hepes pH 7.5, 250mM NaCl, 1uM ZnCl2. 0.004% polyethylene glycol 20000. TCEP (100 uM) and 2-Mercaptoethanol (5 mM), added fresh the day of the experiment. Reagents/Controls. 10 nM TG4xF only in columns 3 and 4 as negative control. 10 nM TG4xF/100 nM HIV-1 NC in columns 1, 2, 5-48. Titration of control compound NSC-13778 (from 20 mM, then 1:2) pin-transferred to column 2. Assay Steps. Two uL of reagents were dispensed to 1536-well Kalypsys black plates. The plates were centrifuged for 1 min at 1000 rpm. Compounds and controls (20 nL) were transferred via Kalypsys PinTool. The plates were incubated for 1 hr at room temperature, and then read on ViewLux (Perkin-Elmer). High-throughput CCD imager using fluorescein polarization filter set and 45 seconds exposure time.
`N#Cc1ccc(CN2CC[C@@]3(CCCN(C(=O)c4cccc(F)c4)C3)C2)cc1` gave a Potency greater than 20 µM. Work on `Fc1ccc(Nc2nc(-c3ccoc3)nc3ccccc23)cc1` yielded a Potency greater than 20 µM. `COc1ccc(NC(=O)N2CC[C@@]3(CCCN(S(C)(=O)=O)C3)C2)cc1` gave a Potency greater than 20 µM. Work on `Cc1cnc(CNc2ncnc3ccc(-c4ccc(N(C)C)cc4)cc23)cn1` yielded a Potency greater than 20 µM. `CNc1nc(-c2ccccc2C(F)(F)F)nc2ccccc12` gave a Potency greater than 20 µM. In the case of `COc1ccc2[nH]cc(CCNc3ncncc3-c3cccnc3)c2c1`, the Potency is reported as greater than 20 µM. Work on `COc1cccc(Nc2ncc3ncc(=O)n(CCC#N)c3n2)c1` yielded a Potency greater than 20 µM. In the case of `CCNc1ncc2nc(CCc3ccccc3)c(=O)n(C[C@H]3CCCO3)c2n1`, the Potency is reported as greater than 20 µM. Compound `Cc1ccccc1-c1ccc2ncnc(N(C)Cc3ccco3)c2c1` has a Potency greater than 20 µM. For `O=C(c1cnccn1)N1CCC[C@@]2(CCN(Cc3cc(C(F)(F)F)cc(C(F)(F)F)c3)C2)C1`, the Potency was greater than 20 µM. `CN(C)C(=O)c1ccc(-c2nc(NCc3cccs3)c3ccccc3n2)cc1` gave a Potency greater than 20 µM. For `CC(C)CN1CC[C@@]2(CCCN(C(=O)c3ccco3)C2)C1`, the Potency was greater than 20 µM. `COc1ccc(-n2c(=O)c(C)nc3cnc(Oc4ccccc4)nc32)cc1` gave a Potency greater than 20 µM. `O=C(c1cnccn1)N1CCC2(CC1)CN(Cc1ccccc1)C2` showed a Potency greater than 20 µM. `CN(C)C(=O)c1ccc(-c2ccc3ncnc(N(C)Cc4ccco4)c3c2)cc1` showed a Potency greater than 20 µM. With `CN(C)c1ccc(-c2nc(-n3ccnc3)c3ccccc3n2)cc1` the Potency was greater than 20 µM. Compound `CCNc1ncc2nc(CCc3ccccc3)c(=O)n(Cc3ccc(F)cc3)c2n1` has a Potency greater than 4 µM. In the case of `COc1ccc(Oc2ncc3nc(C)c(=O)n(CCc4ccccc4)c3n2)cc1`, the Potency is reported as greater than 20 µM. For `COc1ccc(-n2c(=O)cnc3cnc(N4CCOCC4)nc32)cc1`, the Potency was greater than 20 µM. For `CC(C)NC(=O)N1CCCC2(CCN(C(=O)c3cc(C(F)(F)F)cc(C(F)(F)F)c3)CC2)C1`, the Potency was greater than 20 µM. With `CS(=O)(=O)N1CCC2(CCCN(Cc3ccccc3)C2)CC1` the Potency was greater than 20 µM. Compound `CCNc1ncc2ncc(=O)n(CCOC)c2n1` has a Potency greater than 20 µM. Compound `CS(=O)(=O)N1CCC2(CCCN(c3ccccn3)C2)CC1` has a Potency greater than 20 µM. `FC(F)(F)c1ccccc1-c1ccc2ncnc(NC3CC3)c2c1` was tested, and the Potency was greater than 20 µM. For `Cn1cc(-c2nc3cnc(N4CCNCC4)nc3n(C)c2=O)c2ccccc21`, the Potency was greater than 20 µM. For `O=C(c1ccco1)N1CCC2(CCCN(c3ccccn3)C2)CC1`, the Potency was greater than 20 µM. In the case of `COc1ccc(-n2c(=O)c(-c3cccc(F)c3)nc3cncnc32)cc1`, the Potency is reported as greater than 20 µM. `FC(F)(F)c1ccccc1-c1nccc(-n2ccnc2)n1` gave a Potency greater than 20 µM. `COc1cccc(Cn2c(=O)c(-c3ccc(F)c(F)c3)nc3cncnc32)c1` showed a Potency greater than 20 µM. `COc1ccccc1CNc1ncnc2ccc(-c3ccccc3CN(C)C)cc12` gave a Potency greater than 20 µM. Compound `CC(C)NC(=O)N1CCC2(CC1)CCN(S(C)(=O)=O)CC2` has a Potency greater than 20 µM. `COc1cccc(Nc2ncc3ncc(=O)n(Cc4ccc(F)cc4)c3n2)c1` showed a Potency greater than 20 µM. With `N#Cc1cccc(NC(=O)N2CC[C@@]3(CCCN(C(=O)c4cc(C(F)(F)F)cc(C(F)(F)F)c4)C3)C2)c1` the Potency was greater than 20 µM. `O=c1c(-c2cccc(F)c2)nc2cncnc2n1C1CC1` showed a Potency greater than 20 µM. With `CC(C)NC(=O)N1CC2(CCN(C(=O)c3cccn3C)CC2)C1` the Potency was greater than 20 µM. `CS(=O)(=O)N1CCC2(CCCN(Cc3cc(C(F)(F)F)cc(C(F)(F)F)c3)C2)CC1` gave a Potency greater than 20 µM. `Fc1ccc(Nc2ncnc3ccc(-c4ccoc4)cc23)cc1` showed a Potency greater than 20 µM. `CN(C)c1ccc(-c2cncnc2NCc2cccs2)cc1` gave a Potency greater than 20 µM. Work on `Clc1ccccc1-c1nc(N2CCNCC2)c2ccccc2n1` yielded a Potency greater than 20 µM. With `CCNc1ncc2nc(C)c(=O)n(Cc3ccc(F)cc3)c2n1` the Potency was greater than 20 µM.
